The record followed here is PubChem BioAssay (NCI).

SMILES strings stand for the structures. The panel holds about 83,000 compounds, 20% with a hit somewhere; the sample as a whole holds those more often.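 Method: cells in 96-well plates; compound added at one concentration; 48 h incubation; percent growth measured; values under 10 scored active.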 Unmarked numbers belong to inactive results. Activity calls are given as the source filed them.

This assay relates to MDA-MB-468 breast. Kind of assay: NCI-60 one-dose screen, 48 h (100 = growth as untreated, 0 = no growth, -100 = all killed). To be noted: 10 µM unless noted.
Take `CSc1nc(N)n2nccc2n1`: the growth was 114%. On to `COc1ccc(C2CC(c3ccc4ccccc4c3)=NN2c2nc(O)c(C3=c4cc(Cl)ccc4=NC3=O)s2)cc1` (stereo not drawn), for which the growth is -73.9% (active). As for `CCN(CC)CC(=O)N(CC)c1ccc(C)c(Cl)c1`, the figure is 95.6%. The same measure for `C=CC(=O)Nc1cccc(Oc2nccc(Nc3nnc(C4CC4)s3)n2)c1`: 102%; for `CNC(=O)c1cc(Oc2ccc3nc(NC(=O)c4ccc(N5CCOCC5)c(C(F)(F)F)c4)sc3c2)ccn1`: 80.5%; for `CCC1=C[C@@H]2CN(C1)Cc1c([nH]c3ccccc13)[C@@](C(=O)OC)(c1cc3c(cc1OC)N(C=O)[C@H]1[C@@](O)(C(=O)OC)[C@H](OC(C)=O)[C@]4(CC)[C@@H]5C[C@@H]5CN5CC[C@]31[C@@H]54)C2`: 25.2%. The same measure for `CC(=O)Nc1scc[n+]1Cc1ccccc1`: 103%; for `C=CCN=c1sc2c(n1NC(=O)c1cc3ccc1CCc1ccc(cc1)CC3)C(=O)c1ccccc1C2=O`: -30.1% (active).

Take `CC[n+]1c(/C=C/c2ccc(N3CCCC3)cc2)cccc1/C=C/c1ccc(N2CCCC2)cc1`: the growth was -85.8% (active). Regarding `COc1ccc(-c2nc3sc(-c4ccccc4)c(-c4ccccc4)n3c2/C=C/C(=O)c2ccccn2)cc1`, the growth was 60%. As to `O=C1/C(=C/c2ccccn2)SC(=S)N1N1CCOCC1`, the growth was 101%. `COc1cc(NC(=O)c2cc3ccccc3cc2O)c(OC)cc1Cl`: the growth was -5.6% (active). As for `CCn1c(SCC(=O)Nc2cccc(C(=O)/C=C/c3cc(OC)c(OC)c(OC)c3)c2)nc2ccccc2c1=O`, the figure is 31.8%.
